Test results taken from ChEMBL document CHEMBL4888484, “Replenishing the malaria drug discovery pipeline: Screening and hit evaluation of the MMV Hit Generation Library 1 (HGL1) against asexual blood stage Plasmodium falciparum ,using a nano luciferase reporter read-out” (2022).
About 540 (0.36%) of roughly 150,000 compounds showed an effect of 50% or more. What follows is part of a selection rich in strong results, with near analogues and random picks from the rest.

test system: Plasmodium falciparum; assay: Primary screen in NF54 nanoGlo assay, in single point, at 2uM, 72h; a lower Z score goes with more inhibition; assay type: functional, Erythrocyte; conditions: timepoint 72 hour

Q: With `C[C@@H](Cc1ccccc1F)NCC1(CO)CCCC1` as the compound, how does the “% Inhibition” value read?
A: -3%

Q: And the Z score?
A: 0.57

Q: What does the source list for `Fc1cnc(N2C[C@@H](c3ccccc3)[C@@H]3[C@H]2C2CCN3CC2)nc1`?
A: % Inhibition: -13%; Z score: 2.17

Q: With `CN1CCN2c3cccc(Cl)c3CC3(C(=O)NC(=O)N(c4ccc(F)cc4)C3=O)C2C1` (centres undefined) as the compound, how does the “% Inhibition” value read?
A: 4%

Q: And the Z score?
A: -0.49

Q: What does the source list for `C[C@@H](Cc1ccc(F)cc1)NCC(C)(C)C(N)=O`?
A: % Inhibition: -4%; Z score: 0.56

Q: `Cn1nc(C(=O)N2CCC3(CC2)OCCO3)c2ccccc2c1=O` was tested. Which “% Inhibition” value did it give?
A: -14%

Q: What about the Z score of the same compound?
A: 2.25

Q: For `CCc1cccc(N(C(=O)c2ccc(NC(C)=O)cc2)C2(C(=O)NCc3ccccc3)CCN(C(C)=O)CC2)c1`, which “% Inhibition” value is on record?
A: 0%

Q: What about the Z score of the same compound?
A: 0

Q: For `O=C(c1cc(F)cc(F)c1)N1CCC2(CC1)N(c1ccccc1)C(=O)CS2(=O)=O`, which “% Inhibition” value is on record?
A: -15%

Q: And the Z score?
A: 2.33

Q: What does the source list for `Cc1nc[nH]c1CN1C[C@H]2CC[C@@H](C1)N(C(=O)Cc1ccncc1)C2`?
A: % Inhibition: -5%; Z score: 0.88

Q: With `Cc1ccc(CN2CCN(C(=O)Cc3cccnc3)[C@H]3CS(=O)(=O)C[C@H]32)o1` as the compound, how does the “% Inhibition” value read?
A: 5%

Q: What about the Z score of the same compound?
A: -0.92

Q: With `CN1CCN(CC(=O)N2CCC3(CC2)OCCO3)c2ccc(Cl)cc21` as the compound, how does the “% Inhibition” value read?
A: -13%

Q: What about the Z score of the same compound?
A: 2.46

Q: `Cc1cc(C(=O)NC2CC(C)n3ccnc32)nn1C(C)C` (centres undefined) was tested. Which “% Inhibition” value did it give?
A: 62%

Q: And the Z score?
A: -7.62

Q: Which results are given for `Cc1cc(C)n2ncc(CN3C[C@@H]4CC[C@H](C3)C(=O)N4)c2n1`?
A: % Inhibition: -11%; Z score: 1.38

Q: With `CN(C)c1ccc(CN2CCN(CCO)[C@@H]3CS(=O)(=O)C[C@@H]32)cn1` as the compound, how does the “% Inhibition” value read?
A: -3%

Q: And the Z score?
A: 0.58

Q: For `CCCS(=O)(=O)NC[C@H]1C[C@@H]2CCN1C[C@@H]2c1cc(C(CC)CC)nc(-c2ccncc2)n1`, which “% Inhibition” value is on record?
A: 35%

Q: And the Z score?
A: -3.34

Q: Which results are given for `CC(C)c1ncc(C(=O)N[C@H]2CN3CCC2CC3)cn1`?
A: % Inhibition: 2%; Z score: -0.19

Q: `O=S(=O)(NC12CCCC1CNC2)c1onc(C2CC2)c1Cl` (centres undefined) was tested. Which “% Inhibition” value did it give?
A: 94%

Q: And the Z score?
A: -8.97

Q: What does the source list for `C#CCN(C)C[C@H]1C[N@@]2CC[C@H]1C[C@@H]2CNC(=O)c1ccccc1`?
A: % Inhibition: 33%; Z score: -3.75

Q: How did the “% Inhibition” value turn out when `CCCc1cncnc1N1C[C@H]2CC[C@@H](C1)N(CCC)C2` was run?
A: 7%

Q: What about the Z score of the same compound?
A: -1.29

Q: Which results are given for `CN(C)c1ccnc(N2C[C@@H](c3ccc4c(c3)OCO4)[C@@H]3[C@H]2C2CCN3CC2)n1`?
A: % Inhibition: -7%; Z score: 0.91

Q: For `Cc1cc(Cl)cc2c(N3CC[C@@]4(O)CCNC[C@H]4C3)ccnc12`, which “% Inhibition” value is on record?
A: 3%

Q: What about the Z score of the same compound?
A: -0.52

Q: What does the source list for `c1ccc2c(CN3CCCCCC3)c[nH]c2c1`?
A: % Inhibition: 5%; Z score: -0.53

Q: What does the source list for `COc1ccc(NC(=O)CN2CC=C(c3cnn(C)c3)CC2)cc1Cl`?
A: % Inhibition: -9%; Z score: 1.67

Q: For `CCC(CC)c1cc([C@H]2CN3CC[C@H]2C[C@@H]3CNS(=O)(=O)Cc2ccccc2)nc(-c2ccncc2)n1`, which “% Inhibition” value is on record?
A: 75%

Q: And the Z score?
A: -9.43

Q: With `c1cc(N2CC[C@@]3(CCCNC3)C2)c2sccc2n1` as the compound, how does the “% Inhibition” value read?
A: 98%

Q: What about the Z score of the same compound?
A: -16.03

Q: Which “% Inhibition” value does the source give for `CN1CCC2CCN(C(=O)Nc3nccs3)C2C1` (centres undefined) here?
A: -8%

Q: And the Z score?
A: 0.77

Q: For `O=c1ccc(-c2cncnc2)c2n1C[C@H]1C[C@@H]2CN(S(=O)(=O)c2ccccc2)C1`, which “% Inhibition” value is on record?
A: -11%

Q: What about the Z score of the same compound?
A: 1.78

Q: Which “% Inhibition” value does the source give for `CC(C)(C)OC(=O)N1[C@@H]2CC[C@H]1[C@@H]1C[C@]1(C(=O)O)C2` here?
A: -10%

Q: What about the Z score of the same compound?
A: 1.06

Q: Which “% Inhibition” value does the source give for `N#Cc1ccc(N[C@H]2CCN(C3CCOCC3)C2=O)cc1C(F)(F)F` here?
A: 1%

Q: And the Z score?
A: -0.05

Q: What does the source list for `CC1CCCC2CCCN(Cc3nc4c(cnn4C)c(=O)[nH]3)C12` (centres undefined)?
A: % Inhibition: -8%; Z score: 0.94

Q: What does the source list for `CCOc1ccccc1NC(=O)c1ccc2oc(=O)n(Cc3ccc(F)cc3)c2c1`?
A: % Inhibition: 2%; Z score: -0.31

Q: For `CN1CC[C@@]2(CCCN(c3ccncc3F)C2)C1`, which “% Inhibition” value is on record?
A: -8%

Q: And the Z score?
A: 0.76

Q: What does the source list for `O=C(c1ccccc1)c1cc(Cl)ccc1NC(=O)[C@H]1CC(=O)N(c2ccc(F)cc2)C1`?
A: % Inhibition: 56%; Z score: -9.01

Q: `CC(C)n1ccc(C(=O)NC2CC(C(=O)O)c3ccccc32)n1` (centres undefined) was tested. Which “% Inhibition” value did it give?
A: -1%

Q: What about the Z score of the same compound?
A: 0.16

Q: How did the “% Inhibition” value turn out when `C[C@]1(c2ccccc2Cl)NC(=O)N(CC(=O)Nc2ccc(Cl)cc2C(=O)c2ccccc2)C1=O` was run?
A: -1%

Q: And the Z score?
A: 0.1

Q: `COCCn1cc(C(=O)N[C@H]2C[C@@](CO)(c3ccccc3)C2)nn1` was tested. Which “% Inhibition” value did it give?
A: 1%

Q: What about the Z score of the same compound?
A: -0.11

Q: With `CC(NC[C@H](C)O)C(C)(C)c1ccc(F)cc1` (some centres undefined) as the compound, how does the “% Inhibition” value read?
A: -3%

Q: What about the Z score of the same compound?
A: 0.44

Q: Which “% Inhibition” value does the source give for `Cc1sc2ncnc(N3CCN4CCC[C@H]4C3)c2c1C` here?
A: -5%

Q: And the Z score?
A: 0.64

Q: Which results are given for `O=C(c1ccncc1F)N1C[C@H]2CC[C@@H](C1)N(CC1CC1)C2`?
A: % Inhibition: 2%; Z score: -0.29

Q: Which “% Inhibition” value does the source give for `O=C(COc1ccccc1)N1CCCCC[C@@H]1CN1CCCC1` here?
A: 1%

Q: And the Z score?
A: -0.2

Q: Which “% Inhibition” value does the source give for `Fc1cc(CNCC(F)F)ccc1Cl` here?
A: -7%

Q: And the Z score?
A: 0.98

Q: For `CC(C)CCC(=O)N1CCC2CCN(C)CC21` (centres undefined), which “% Inhibition” value is on record?
A: -3%

Q: And the Z score?
A: 0.4

Q: How did the “% Inhibition” value turn out when `c1ccc2c(c1)C[C@H](Cc1ccc3c(c1)CNCC3)CO2` was run?
A: 3%

Q: What about the Z score of the same compound?
A: -0.36

Q: How did the “% Inhibition” value turn out when `CCc1cc(CN[C@@H](C)Cc2ccc(F)cc2)on1` was run?
A: -5%

Q: And the Z score?
A: 0.53

Q: What does the source list for `C=CCCC(CN1C[C@H]2CC=CC[C@H]2C1)Oc1ccnc(C)n1` (some centres undefined)?
A: % Inhibition: 3%; Z score: -0.6

Q: For `CC(=O)N(C1CCN(Cc2ccccc2)CC1)C1(C(=O)Nc2ccc3[nH]ccc3c2)CCN(C)CC1`, which “% Inhibition” value is on record?
A: 92%

Q: What about the Z score of the same compound?
A: -11.04

Q: For `Cc1ccc(C)n1[C@@H](Cc1cnc[nH]1)C(=O)O`, which “% Inhibition” value is on record?
A: -1%

Q: And the Z score?
A: 0.15

Q: `COc1cccc(CNC(=O)N2CC[C@@H]3CCN(C)C[C@@H]32)n1` was tested. Which “% Inhibition” value did it give?
A: 88%

Q: What about the Z score of the same compound?
A: 0.42

Q: Which results are given for `CN(C)C1(CNc2ccc(C#N)c(Cl)c2)CCOCC1`?
A: % Inhibition: -5%; Z score: 0.53

Q: `CN1CCC[C@@]2(CCN(c3ccncc3C3CC3)C2)C1` was tested. Which “% Inhibition” value did it give?
A: 0%

Q: What about the Z score of the same compound?
A: 0.05

Q: With `C=CCN(C)C[C@H]1CN2CC[C@H]1C[C@@H]2CNC(=O)Nc1ccc(OC(F)(F)F)cc1` as the compound, how does the “% Inhibition” value read?
A: 57%

Q: What about the Z score of the same compound?
A: -4.08

Q: Which results are given for `CCC(CC)c1cc([C@H]2CN3CC[C@H]2C[C@@H]3CO)nc(-c2ccncc2)n1`?
A: % Inhibition: 25%; Z score: -2.22

Q: What does the source list for `COCCN1C[C@@H]2CC[C@H]1CN(C(=O)c1cc(C(C)C)on1)C2`?
A: % Inhibition: 4%; Z score: -0.35
